Reference: PubChem BioAssay (EPA / NIEHS)
“And” between values parts separate entries of the source, which are not always exact repeats. Identical values can stand only once. Results filed as inconclusive are left out. The source made the active and inactive calls. The calls were made as follows: active = hit-call score of the fitted dose curve at least 0.9, where 1 is the maximum; inconclusive = response in the unintended direction; inactive = score below 0.9.

Tests used:
[1] = ATG_XTT_Cytotoxicity: Cytotoxicity Assessment in the Attagene TRANS-FACTORIAL HepG2 Assay (AID 2283584)
Method in brief: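 HepG2 cells transiently transfected with GAL4-UAS multiple reporter units, dosed 24 h; cytotoxicity read by XTT as loss of signal versus DMSO baseline.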

[2] = TOX21_p53_BLA_p2_viability: Viability Assessment in the Tox21 HCT-116 p53 Agonism Beta-lactamase Assay, Phase 2 (AID 2283591);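 also: compound exposure lasted 16 h at 37 °C; actives lower the ATP signal meaning cytotoxicity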
Method in brief: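 HCT116 p53-bla cells, 4000/well, dosed after 5 h plating (217-fold dilution of DMSO stocks) and incubated 16 h at 37C. Viability taken as cellular ATP by CellTiter-Glo luminescence after 30 min RT; signal loss marks cytotoxicity.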

[3] = target: Cellular tumor antigen p53 (Homo sapiens) (UniProt P04637); experiment: TOX21_p53_BLA_p2_ratio: Tox21 HCT-116 p53 Agonism Beta-lactamase Assay, Ratio, Phase 2 (AID 2283592)
Method in brief: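 First, HCT116 reporter cells settle for 5 h at 37C. Next, DMSO compound solutions are pinned in (217-fold dilution) and left 16 h. Finally, CCF4-AM substrate is loaded 2 h at room temperature and the 460/530 nm ratio read.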

[4] = target: Cellular tumor antigen p53 (Homo sapiens) (UniProt P04637); experiment: TOX21_p53_BLA_p3_ratio: Tox21 HCT-116 p53 Agonism Beta-lactamase Assay, Ratio, Phase 3 (AID 2283596)
Method in brief: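 Cells were seeded at 4000/well, rested 5 h at 37C, then dosed with DMSO compound solutions (217-fold dilution) for 16 h. CCF4-AM substrate was loaded for 2 h at room temperature, and the 460/530 nm emission ratio was fitted for gain of signal versus DMSO.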

[5] = TOX21_p53_BLA_p3_viability: Viability Assessment in the Tox21 HCT-116 p53 Agonism Beta-lactamase Assay, Phase 3 (AID 2283593);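 also: cells exposed to compound for 16 h before reading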
Method in brief: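 HCT116 cells, 4000/well, dosed 5 h after plating by pin transfer (217-fold dilution from DMSO stock) and incubated 16 h at 37C, 5% CO2. Viability read as ATP luminescence with CellTiter-Glo after 30 min at room temperature.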

Measured: AC50

Chain of Cellular tumor antigen p53 (Homo sapiens) (P04637 whole entry, looked up): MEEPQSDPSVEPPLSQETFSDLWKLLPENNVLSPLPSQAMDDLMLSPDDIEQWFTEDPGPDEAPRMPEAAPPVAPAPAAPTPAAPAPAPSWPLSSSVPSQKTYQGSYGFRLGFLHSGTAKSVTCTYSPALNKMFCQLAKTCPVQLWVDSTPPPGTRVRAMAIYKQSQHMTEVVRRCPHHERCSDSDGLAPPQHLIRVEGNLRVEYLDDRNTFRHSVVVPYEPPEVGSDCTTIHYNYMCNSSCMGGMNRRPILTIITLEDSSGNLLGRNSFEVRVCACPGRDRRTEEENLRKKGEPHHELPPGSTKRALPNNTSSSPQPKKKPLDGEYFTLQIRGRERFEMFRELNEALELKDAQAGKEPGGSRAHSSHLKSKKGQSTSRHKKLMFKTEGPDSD

NCCN
inactive: [1] | [2] | [3] | [4]

CCCCCCCCC1CCC(=O)O1 (stereo unspecified)
inactive: [1] | [2] | [4]

Cc1ccc(C)c(S(=O)(=O)O)c1
inactive: [1] | [2] | [3] | [4]

CCCCCCCCCCCCOC(=O)c1cc(O)c(O)c(O)c1
active: [2] 21.7 µM and 28.2 µM | [3] 24.7 µM and 32.4 µM | [5] 49.2 µM and 77.1 µM | [4] 57.6 µM and 81.5 µM

Cc1cc(C(C)(C)C)c(O)c(C(C)(C)C)c1
inactive: [2] | [3] | [5] | [4]

CCOC(=O)CN[C@@H](C(=O)N1CC[C@H]1C(=O)NCc1ccc(/C(N)=N/O)cc1)C1CCCCC1
inactive: [1] | [3] | [5] | [4]

CCOC(C)=O
inactive: [3] | [5] | [4]

C=CC(C)(CCC=C(C)C)OC(C)=O (stereo unspecified)
inactive: [2] | [3] | [5] | [4]

COC(=O)CC(C(C)=O)C(=O)OC (stereo unspecified)
inactive: [1] | [2] | [5] | [4]

COCN(COC)c1nc(N(COC)COC)nc(N(COC)COC)n1
inactive: [2] | [3] | [4]

CCC(C)c1nccnc1OC (stereo unspecified)
inactive: [1] | [3]

CC(=O)Nc1ccc(S(N)(=O)=O)cc1
inactive: [1] | [2] | [4]

O=C(c1cc(O)c(O)c(O)c1)c1ccc(O)c(O)c1O
active: [3] 59.5 µM and 61.8 µM | [4] 60.9 µM and 84.5 µM
inactive: [2] | [5]
